This is an account of results in PubChem BioAssay (NCI).

This is part of a sample that, as a whole, favours compounds with a hit. Of some 83,000 tested, about 20% had one in any assay.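 Interpretation: 100, growth as untreated; towards 0, rising growth inhibition; 0, no net growth; 0 to -100, cell death. Compounds scoring below 10 were considered active.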 A number with no mark means an inactive call. Activity calls are given as the source filed them.

Holding throughout (experiment): NCI-60 one-dose screen, 48 h (100 = growth as untreated, 0 = no growth, -100 = all killed)
One experiment deals with HCT-15 colon. Conditions: 10 µM unless noted.
The subject of another experiment is HT29 colon. Conditions: 10 µM unless noted.
A further experiment concerns SNB-19 CNS. Conditions: 10 µM unless noted.
The test system of another experiment is PC-3 prostate. Conditions: 10 µM unless noted.
A further experiment concerns SK-MEL-5 melanoma. Conditions: 10 µM unless noted.
Another experiment deals with UACC-62 melanoma. Conditions: 10 µM unless noted.
The next experiment has as its system LOX IMVI melanoma. Conditions: 10 µM.
In the next experiment the test system is SK-MEL-28 melanoma. Conditions: 10 µM unless noted.
The test system of another experiment is SK-MEL-2 melanoma. Conditions: 10 µM unless noted.
The next experiment deals with EKVX NSCLC. Conditions: 10 µM unless noted.
The next experiment deals with SN12C renal. Conditions: 10 µM unless noted.
For a further experiment, the system named is UO-31 renal. Conditions: 10 µM unless noted.
Another experiment relates to TK-10 renal. Conditions: 10 µM unless noted.
A further experiment relates to ACHN renal. Conditions: 10 µM unless noted.
The test system of a further experiment is CAKI-1 renal. Conditions: 10 µM unless noted.
In the next experiment the test system is A498 renal. Conditions: 10 µM unless noted.
The test system of the next experiment is CCRF-CEM leukemia. Conditions: 10 µM unless noted.
A further experiment relates to MOLT-4 leukemia. Conditions: 10 µM unless noted.
In a further experiment the test system is U251 CNS. Conditions: 10 µM unless noted.

Turning to `Cc1ccccc1[C@H]1C(C(=O)c2ccc(Cl)cc2)C2(N[C@@H]1c1ccccc1)C(=O)Nc1ccccc12` (some centres undefined), the growth with HCT-15 colon is -14% (active); in the experiment with HT29 colon it was -88.7% (active); in the experiment on SNB-19 CNS, 16.2%; with PC-3 prostate, -22.6% (active); in the experiment with SK-MEL-5 melanoma it was -72.2% (active); in the experiment on UACC-62 melanoma, -83.5% (active). Also, the growth in the experiment on LOX IMVI melanoma is -100% (active); in the experiment with SK-MEL-28 melanoma it was -34.3% (active); in the experiment on SK-MEL-2 melanoma, -76.3% (active); in the experiment with EKVX NSCLC, -15.6% (active); with SN12C renal, -94.9% (active); in the experiment on UO-31 renal, 0.424% (active). Also, the growth is -8.15% (active) in the experiment with TK-10 renal; -13.9% (active) with ACHN renal; 3.96% (active) in the experiment with CAKI-1 renal; -8.76% (active) in the experiment with A498 renal; -13.8% (active) in the experiment with CCRF-CEM leukemia; -18% (active) in the experiment on MOLT-4 leukemia.

Consider `Cn1cc(-c2cc3nc(-c4cn(C)c5ncc(Br)cc45)cc(N)n3n2)c2ccccc21`, for which the growth in the experiment on HCT-15 colon is -23.3% (active); in the experiment on HT29 colon, -86.1% (active); with SNB-19 CNS it was -27% (active); in the experiment with U251 CNS, -68.8% (active); in the experiment on PC-3 prostate, -15.5% (active); in the experiment with SK-MEL-5 melanoma it was -94% (active). For the same compound, the growth with UACC-62 melanoma was -83.2% (active); in the experiment on LOX IMVI melanoma, -100% (active); in the experiment on SK-MEL-28 melanoma, -91.6% (active); in the experiment with SK-MEL-2 melanoma it was -73.6% (active); with EKVX NSCLC, -44.2% (active); in the experiment on UO-31 renal it was -36.3% (active). Besides, the growth in the experiment on TK-10 renal was -32.8% (active); in the experiment on ACHN renal, -45.9% (active); in the experiment with CAKI-1 renal, 1.08% (active); in the experiment on A498 renal, -24.3% (active); in the experiment with CCRF-CEM leukemia, -23.9% (active); with MOLT-4 leukemia, -42% (active).

In the case of `COc1c(F)ccc(C(=O)Nc2ccc3nc(NC(=O)C4CCCN(S(=O)(=O)c5cccc(Br)c5)C4)sc3c2)c1F` (centres undefined), the growth is 80.8% with HCT-15 colon; 85.7% with HT29 colon; 82.7% in the experiment on SNB-19 CNS; 75% in the experiment with U251 CNS; 57.8% with PC-3 prostate; 89.4% in the experiment with SK-MEL-5 melanoma. In addition, the growth in the experiment on UACC-62 melanoma is 80.8%; with LOX IMVI melanoma, 85%; in the experiment with SK-MEL-28 melanoma it was 97.8%; in the experiment on SK-MEL-2 melanoma it was 94.9%; with EKVX NSCLC, 90.9%; in the experiment on SN12C renal, 88.4%. Also, the growth in the experiment with UO-31 renal was 79.3%; in the experiment on TK-10 renal, 118%; in the experiment on ACHN renal it was 82.9%; with A498 renal, 112%; in the experiment with CCRF-CEM leukemia it was 89.5%; in the experiment on MOLT-4 leukemia, 49.3%.

As for `COc1ccc(-c2nc3cc(C)ccc3n2CC(=O)N=Nc2c(O)[nH]c3ccc(OC)cc23)cc1`, the growth is -86.5% (active) in the experiment with HCT-15 colon; -20% (active) in the experiment with HT29 colon; 4.91% (active) in the experiment with SNB-19 CNS; -80.2% (active) with U251 CNS; -52.4% (active) in the experiment on PC-3 prostate; -95.9% (active) with SK-MEL-5 melanoma. Also, the growth in the experiment with UACC-62 melanoma was -86.5% (active); with LOX IMVI melanoma it was -98% (active); with SK-MEL-28 melanoma, -97.8% (active); with SK-MEL-2 melanoma, -14% (active); in the experiment with EKVX NSCLC, -25.5% (active); with SN12C renal it was -95.1% (active). Further, the growth in the experiment with UO-31 renal is -29.4% (active); with ACHN renal it was -73.9% (active); in the experiment with CAKI-1 renal, -51.3% (active); in the experiment with CCRF-CEM leukemia, 38.5%; in the experiment on MOLT-4 leukemia it was -46.2% (active).

Regarding `C=C1CC[C@@H]2[C@]3(C)COC(c4cn[nH]c4-c4cccc(Br)c4)O[C@@H]3CC[C@@]2(C)[C@@H]1C/C=C1/C(=O)OCC1O` (some centres undefined), the growth in the experiment with HCT-15 colon was -67.5% (active); in the experiment with HT29 colon it was 1.52% (active); in the experiment on SNB-19 CNS, -87.9% (active); in the experiment on U251 CNS, -90.9% (active); with PC-3 prostate, -47.9% (active); in the experiment with SK-MEL-5 melanoma, -99.6% (active). In addition, the growth with UACC-62 melanoma is -83.2% (active); in the experiment on LOX IMVI melanoma, -100% (active); with SK-MEL-28 melanoma, -76.7% (active); in the experiment with SK-MEL-2 melanoma it was -69.8% (active); in the experiment on EKVX NSCLC, -62.3% (active); in the experiment with UO-31 renal it was -100% (active). For the same compound, the growth in the experiment on TK-10 renal is -59.7% (active); with ACHN renal, -100% (active); with CAKI-1 renal, -39.3% (active); in the experiment on A498 renal, -93.7% (active); in the experiment with CCRF-CEM leukemia, -15.6% (active); with MOLT-4 leukemia it was 12.2%.

Consider `Cc1ccc([C@H]2C(C(=O)c3ccc(Cl)cc3)C3(N[C@@H]2c2ccccc2)C(=O)Nc2ccccc23)cc1` (some centres undefined), for which the growth in the experiment with HCT-15 colon is 35.6%; with HT29 colon, 17.8%; with SNB-19 CNS it was 41%; with U251 CNS, 48.6%; in the experiment with PC-3 prostate it was 2.35% (active); with SK-MEL-5 melanoma it was 34.3%. The growth in the experiment with UACC-62 melanoma is 13.4%; in the experiment on LOX IMVI melanoma, 25.5%; in the experiment with SK-MEL-28 melanoma it was 32.8%; in the experiment with SK-MEL-2 melanoma it was 15.6%; in the experiment with UO-31 renal it was 17.7%; in the experiment with ACHN renal it was 22.5%. Moreover, the growth is 32% in the experiment with CAKI-1 renal, 75.5% with A498 renal, 14.7% with CCRF-CEM leukemia and -26.6% (active) with MOLT-4 leukemia.

`C=C1CC[C@@H]2[C@]3(C)COC(c4cn[nH]c4-c4ccc(Br)cc4)O[C@@H]3CC[C@@]2(C)[C@@H]1C/C=C1/C(=O)OCC1O` (some centres undefined): the growth is -62.6% (active) in the experiment on HCT-15 colon; 0.504% (active) with HT29 colon; -36.5% (active) in the experiment with SNB-19 CNS; -86.7% (active) with U251 CNS; -44.1% (active) in the experiment on PC-3 prostate; -97% (active) with SK-MEL-5 melanoma. Moreover, the growth in the experiment with UACC-62 melanoma was -79.1% (active); in the experiment on LOX IMVI melanoma, -100% (active); in the experiment on SK-MEL-28 melanoma, -78% (active); in the experiment with SK-MEL-2 melanoma, -68.4% (active); in the experiment with EKVX NSCLC, -51% (active); in the experiment with SN12C renal, -64.9% (active). The growth with UO-31 renal was -92.1% (active); in the experiment with ACHN renal, -100% (active); in the experiment with CAKI-1 renal, -40.9% (active); in the experiment on A498 renal, 97.8%; with CCRF-CEM leukemia, -6.18% (active); in the experiment on MOLT-4 leukemia, 2.63% (active).

As for `C=C1CCC2C3(C)COC(c4ccccc4)OC3CCC2(C)C1CC(Sc1ccccc1)C1=CCOC1=O` (centres undefined), the growth in the experiment with HCT-15 colon was 5.46% (active); in the experiment with HT29 colon it was 13.8%; in the experiment on SNB-19 CNS, 85.5%; in the experiment with U251 CNS, 17.5%; in the experiment with PC-3 prostate, 29.3%; in the experiment with SK-MEL-5 melanoma it was 55.2%. Also, the growth in the experiment on UACC-62 melanoma is 39.5%; with LOX IMVI melanoma, -98% (active); in the experiment on SK-MEL-28 melanoma, 82.5%; in the experiment with SK-MEL-2 melanoma, 59.4%; in the experiment on EKVX NSCLC, 69.3%; with SN12C renal, 25.7%. Further, the growth is 45.5% with UO-31 renal; 106% in the experiment on TK-10 renal; 65.1% in the experiment on ACHN renal; 78.4% in the experiment with CAKI-1 renal; -1.92% (active) in the experiment with CCRF-CEM leukemia; -14.3% (active) in the experiment with MOLT-4 leukemia.

As to `COc1ccc(-c2ccnc(SCc3cc4ccccc4[nH]c3=O)n2)cc1OC`, the growth in the experiment on HCT-15 colon was 39.5%; in the experiment with HT29 colon, -80.8% (active); with SNB-19 CNS, -7.41% (active); in the experiment on U251 CNS it was -13.5% (active); with PC-3 prostate, -21.9% (active); in the experiment on SK-MEL-5 melanoma it was 1.35% (active). Further, the growth with UACC-62 melanoma is 1.83% (active); in the experiment on LOX IMVI melanoma, 18.8%; with SK-MEL-28 melanoma, 9.54% (active); with SK-MEL-2 melanoma, 17.4%; in the experiment on EKVX NSCLC, -16.6% (active); in the experiment with SN12C renal, -37.6% (active). Moreover, the growth with UO-31 renal was -73.4% (active); with ACHN renal it was -76.6% (active); in the experiment with CAKI-1 renal it was -67% (active); with A498 renal, -18.9% (active); in the experiment with CCRF-CEM leukemia it was 106%; with MOLT-4 leukemia it was 74%.
